About 79,000 compounds went through this panel and 15% of them were active in at least one assay; those are over-represented in the sample as a whole. Cut-off read from the data, not from the text of the source: active = growth inhibition above about 70%; inactive = the rest.
Tests used:
[1] = NCI Yeast Anticancer Drug Screen. Data for the rad50 strain (AID 155);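 note: 0% = growth of vehicle-only cultures of the same strain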; details: S. cerevisiae rad50 strain growth inhibition; at 50.0 µM; hits give high values
In short: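 A DNA repair-deficient yeast mutant serves as the test organism; compound-induced growth inhibition is calculated against vehicle-treated cells.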

[2] = NCI Yeast Anticancer Drug Screen. Data for the mec2-1 strain (AID 157); details: S. cerevisiae mec2-1 strain, at 50.0 µM, hits give high values
In short: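 mec2-1 yeast strain, carrying an alteration in DNA damage repair or cell cycle control, was exposed to compounds; growth inhibition was measured relative to vehicle-treated controls.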

[3] = NCI Yeast Anticancer Drug Screen. Data for the sgs1 mgt1 strain (AID 161);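 note: 0% = growth of cultures given vehicle only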; details: S. cerevisiae sgs1 mgt1 strain, at 50.0 µM, hits give high values
In short: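 Growth of a repair-deficient yeast mutant was monitored after compound treatment and expressed as inhibition relative to vehicle-treated cultures.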

[4] = NCI Yeast Anticancer Drug Screen. Data for the cln2 rad14 strain (AID 165);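 note: 0% = growth equal to vehicle treated cultures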; details: S. cerevisiae cln2 rad14 strain, at 50.0 µM, hits give high values
In short: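 Yeast carrying cln2 and rad14 alterations (cell cycle control and DNA damage repair) were exposed to compounds. Growth inhibition was measured against vehicle-treated controls.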

[5] = NCI Yeast Anticancer Drug Screen. Data for the bub3 strain (AID 167); details: S. cerevisiae bub3 mutant strain, at 50.0 µM, hits give high values
In short: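 Inhibition values come from growth of compound-treated mutant yeast normalised to vehicle-treated controls.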

[6] = NCI Yeast Anticancer Drug Screen. Data for the mlh1 rad18 strain (AID 175); details: S. cerevisiae mlh1 rad18 strain growth inhibition; at 50.0 µM; hits give high values
In short: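 Growth inhibition of the yeast strain was measured after compound exposure and expressed relative to vehicle-treated controls. The strain carries defined defects in DNA damage repair.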

Measured: growth inhibition

C[CH2][Sn]([CH2]C)([CH2]C(=O)OC)[CH2]C(=O)OC
inactive: [1] 3.15% | [2] 14.7% | [3] 15.5% | [4] 11.7% | [5] 14.4% | [6] -9.9%

O=P1(N2CCOCC2)OC(c2ccccc2)=CCN1c1ccc(Cl)cc1 (centres undefined)
inactive: [1] -8.9% | [2] 1.3% | [3] -1.85% | [4] -20.1% | [5] 5.2% | [6] 6.55%

CN(C)CCC(O)c1c[nH]c2ccccc12 (centres undefined)
inactive: [1] 6% | [2] 1% | [3] -4.1% | [4] -5.15% | [5] 1.15% | [6] 1.15%

CSc1sc2ccccc2[s+]1
inactive: [1] -10.8% | [2] -5.4% | [3] -0.35% | [4] 10.6% | [5] 9.55% | [6] 3.35%

NC(=Nc1ccccc1)N/N=C/c1c[nH]c2ccccc12
inactive: [1] -15.2% | [2] -14.9% | [3] -20.2% | [4] 3.45% | [5] -7.15% | [6] -50%

O=C(CN1CC1)NCCCCCCCNC(=O)CN1CC1
inactive: [1] -13.4% | [2] 3.5% | [3] 1.6% | [4] 8.15% | [5] -4.15% | [6] 25.4%

CCOC(=O)/C(=C\c1ccc(OC)cc1)[Se]c1ccccc1
inactive: [1] 50% | [2] -11% | [3] 39.5% | [4] 13.8% | [5] 44.6% | [6] 59.9%

O=[N+]([O-])c1ccc(OCc2ccc(Cl)c(S(=O)(=O)F)c2)c(Cl)c1
inactive: [1] -18.1% | [2] -8.3% | [3] 29.8% | [4] -24.4% | [5] 20.7% | [6] 24.1%

COc1cc(OC)cc(C(=O)Cc2c(C(=O)c3ccccc3)c3ccccc3n2C(=O)c2ccccc2)c1
inactive: [1] -5.5% | [2] -6% | [3] 0.1% | [4] -50.3% | [5] -2.15% | [6] 3.2%

CC(c1ccccc1)N1CCN(C(C)c2ccccc2)CC1 (centres undefined)
inactive: [1] 2.75% | [2] -34.5% | [3] -31.7% | [4] 26.4% | [5] -30% | [6] 4.95%

COP1(=O)Oc2ccccc2C(=O)C(C(F)(F)F)(C(F)(F)F)O1 (centres undefined)
inactive: [1] -16.9% | [2] -1.6% | [3] -15.8% | [4] 5.05% | [5] -20.2% | [6] -34.1%

[Cu+2].[O-]c1ccc2ccccc2c1N=Nc1ccccc1.[O-]c1ccc2ccccc2c1N=Nc1ccccc1
inactive: [1] -70.1% | [2] -13.1% | [3] -13.1% | [4] -15.9% | [5] 2.4% | [6] -12.2%

O=C(Cc1cccc([N+](=O)[O-])c1)Nc1cccc(S(=O)(=O)F)c1
inactive: [1] 5.8% | [2] -19.6% | [3] -20.3% | [4] -2.9% | [5] 16.6% | [6] 23.9%

Cc1cc(C)[n+](CCc2ccccc2)c(C)c1
inactive: [1] 5.15% | [2] 2.55% | [3] -3.25% | [4] -6.3% | [5] 2.4% | [6] 4.25%

Cc1nn(C)pc1P(C)(=S)n1nc(N(C)C)np1 (centres undefined)
inactive: [1] -2.65% | [2] -19.1% | [3] 0.65% | [4] 0.2% | [5] -7.55% | [6] -7.75%

CC(CC(C#N)(c1ccccc1)c1ccccc1)N1CCCCC1 (centres undefined)
inactive: [1] 27.6% | [2] 14% | [3] -22.9% | [4] 12.1% | [5] 33.5% | [6] 27.4%

O=[As](O)(O)c1cc(N=Nc2ccc(-c3ccc(N=Nc4cc([As](=O)(O)O)c(O)cc4O)cc3)cc2)c(O)cc1O
inactive: [1] 0.1% | [2] 44% | [3] 33.2% | [4] -19.7% | [5] -4.2% | [6] 25.4%

C1CC[N-]CC1.CC(=N\O)/C(C)=N/O.CC(=N\O)/C(C)=N/O.C[CH-]C(C)O.[Co+2]
inactive: [1] -2% | [2] -7.15% | [3] 36.3% | [4] 8.2% | [5] -13.1% | [6] 39.9%

C[N+]1(CC2CC2)C2CC(OC(=O)C(CO)c3ccccc3)CC1C1OC12 (centres undefined)
inactive: [1] 11.1% | [2] 23.9% | [3] 10.7% | [4] 9.55% | [5] -0.6% | [6] -33.5%
